Only some compounds are listed: those with a hit (about 6.8% of all), similar ones and a draw of the others.
A340 absorber: compounds absorbing at 340 nm | compound absorbance at 340 nm, fold over control | fold change at 10 µM | 65,000 tested, under 10 active;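 active = at 10 µM dose, initial 340 nm absorbance at least 2 fold that of control wells; inactive = change under 2 fold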;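 also: initial absorbance extrapolated from kinetic A340 decline of NADH oxidation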
MK inhibit: S. pneumoniae mevalonate kinase inhibition | purified MK, PK/LDH-coupled NADH absorbance 340 nm | inhibition, % at 10 µM | hit rate 0.48% among 65,000;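 active = ranked among the strongest by inhibition in the single 10 µM screen, a fixed top-ranked set picked for dose follow-up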
DPM-DC inhibit: blocks S. pneumoniae diphosphomevalonate decarboxylase; hit rate 0.49% among 65,000; purified DPM-DC, PK/LDH coupled NADH fluorescence; AID 556; calls only at 10 µM;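 active = the 320 compounds with the highest percent inhibition in the single-dose primary screen, excluding strongly autofluorescent ones, cut at about 32% in these data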;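 also: kinetic rate of NADH fluorescence loss reporting ADP formed by the decarboxylase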
NADH enzymes: inhibition of NAD/NADH coupling enzymes, library profiling; IC50, µM (highest dose often 10 µM), for the others: at the top dose inhibition; hit rate 0.02% among 65,000; coupled PK/LDH NADH assays, four targets;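 active = single-dose screening hits from any of four coupled enzyme assays that gave an IC50 when retested across doses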;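 also: the DPM-DC format reads NADH fluorescence rather than 340 nm absorbance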
Spn PMK inh: inhibitors of Streptococcus pneumoniae phosphomevalonate kinase; inhibition, % at 10 µM; purified PMK, PK/LDH-coupled NADH absorbance 340 nm; AID 539; hit rate 0.49% among 65,000;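 active = top-ranked compounds by inhibition in the single 10 µM screen, taking a fixed number of the strongest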;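 also: 0% = full reaction with DMSO carrier and 100% = background rate without enzyme reaction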
Autofluor 339: intrinsic fluorescence of library compounds, ex339/em460 – biochemical, MLSMR library, data from DPM-DC assay, artefact control, profiling panel | AID 709 | compound autofluorescence, ex339/em460 nm, NADH buffer; stronger effect = higher value; 1 = no-compound wells, NADH background | hit rate 5.5% among 65,000 | fluorescence fold increase at 10 µM;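 active = at 10 µM, mean starting fluorescence two-fold or more over control wells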;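 also: signal is the first read of a kinetic run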
Active calls of the source: *; i = inactive; . = no result shown.

SMILES | A340 absorber | MK inhibit | DPM-DC inhibit | NADH enzymes | Spn PMK inh | Autofluor 339
Cc1ccc(NC(=O)CS(=O)CC(=O)Nc2ccc3c(c2)OCO3)cc1Cl (stereo not drawn) | 1.03 | 4.0 | i | 3.0% | 4.0 | 1.1
COc1ccccc1CCn1cnc2c3cc(C)ccc3n(C)c2c1=O | 1.01 | 4.0 | i | 8.0% | 0.0 | 3.3*
CCOc1nc(Nc2ccc(-c3nc4ccccc4o3)cc2)nc(N2CCOCC2)n1 | 1.12 | 0.0 | . | 4.0% | 8.0 | 4.76*
CN(C)c1ccc(C(c2nnnn2CCOC(=O)Nc2ccc(Cl)cc2)N2CCOCC2)cc1 (stereo not drawn) | 1.01 | 9.0 | i | 7.0% | 12.0 | 1.09
CN(C)C=Nc1ncc2c3ccccc3n(CCN(C)C)c2c1C#N | 1.19 | 10.0 | i | 16.0% | 16.0 | 2.3*
CCN(CC)CCCN1C(=O)C(O)=C(C(C)=O)C1c1ccc(OC)cc1OC (stereo not drawn) | 1.06 | 9.0 | i | 6.0% | 8.0 | 1.04
O=c1oc2cc(O)ccc2c2c1CCCC2 | 1.11 | 9.0 | . | 7.0% | 4.0 | 2.12*
COc1ccccc1N(CC(O)CN1C(=O)NC(C)(C)C1=O)S(=O)(=O)c1ccc(C)cc1 (stereo not drawn) | 1.01 | 7.0 | i | 6.0% | 11.0 | 1.05
CCOc1ccc(S(=O)(=O)NC(C)(C)C)cc1-c1nc2c(C(C)(C)C)nn(C)c2c(=O)[nH]1 | 1.06 | 0.0 | i | 2.0% | 6.0 | 1.06
O=C(CSc1ccc2nnc(-c3cccnc3)n2n1)NCC1CCCO1 (stereo not drawn) | 1.05 | 5.0 | i | 7.0% | 0.0 | 1.85
COCCNC(=O)c1ccc2c(c1)NC(=O)CS2 | 1 | 8.0 | i | 12.0% | 27.0* | 1.03
COCCCNC(=O)c1c(N)n(-c2cccc(S(N)(=O)=O)c2)c2nc3ccccc3nc12 | 1 | 10.0 | . | 3.0% | 6.0 | 2.96*
N#Cc1nc(-c2ccc(Cl)cc2)oc1N1CCCCC1 | 1.07 | 4.0 | . | 7.0% | 10.0 | 2.35*
O=C(CC1CCCC1)OCn1nnc2ccccc2c1=O | 1.01 | 0.0 | i | 6.0% | 17.0 | 1.07
COc1cc(OC)cc(C(=O)NCC(=O)N2CCCCC2)c1 | 1.04 | 0.0 | i | 0.0% | 0.0 | 1.07
Cc1ccc(S(=O)(=O)NC(=O)c2cc(C)n(CCCn3ccnc3)c2C)cc1 | 0.97 | 0.0 | i | 4.0% | 17.0 | 1.04
CCn1cc(C(=O)NCc2ccc3c(c2)OCO3)c(=O)c2cc(F)c(N3CCN(C)CC3)cc21 | 1.05 | 7.0 | i | 11.0% | 2.0 | 2.2*
O=C(NCc1ccncc1)Nc1ccc(F)cc1 | 1 | 11.0 | i | 7.0% | 7.0 | 1.06
COc1cccc(OC)c1OCC(O)CN1CCN(c2ccccc2)CC1 (stereo not drawn) | 0.97 | 16.0 | i | 15.0% | 28.0* | 1.11
CN1CCN(c2ncnc3c2[nH]c2ccc(F)cc23)CC1 | 1.11 | 8.0 | . | 4.0% | 0.0 | 2.32*
COc1ccccc1-n1c(SCC(=O)N2CCCC2)nc2cccnc21 | 1.02 | 0.0 | i | 4.0% | 11.0 | 1.14
COc1cc2cc(C(c3nnnn3C3CCCC3)N3CCCCC3)c(=O)[nH]c2cc1OC (stereo not drawn) | 1.15 | 6.0 | . | 6.0% | 5.0 | 3.54*
c1ccc(-c2oc3ncnc(NCCN4CCOCC4)c3c2-c2ccccc2)cc1 | 1.02 | 2.0 | i | 5.0% | 4.0 | 2.01*
CC1CN(C(=O)c2cc3c(=O)n4ccccc4nc3s2)CC(C)O1 (stereo not drawn) | 1.12 | 0.0 | . | 9.0% | 18.0 | 4.87*
COc1ccc2[nH]c(=O)c(CN(C(=O)COc3ccccc3)C(C)C)cc2c1 | 1.13 | 1.0 | i | 4.0% | 0.0 | 2.65*
SMILES | A340 absorber | MK inhibit | DPM-DC inhibit | NADH enzymes | Spn PMK inh | Autofluor 339
CC(C)Cn1c(=O)c(C2=NS(=O)(=O)c3ccccc3N2)c(O)c2ccccc21 | 1.02 | 19.0 | . | 5.0% | 13.0 | 1.91
O=S(=O)(c1ccccc1)N1C2CCC1CC(O)(c1cccnc1)C2 (stereo not drawn) | 1.02 | 2.0 | i | 1.0% | 1.0 | 1.12
COCCOC(=O)c1c(C)oc2ccc(OC(=O)c3c(OC)cccc3OC)cc12 | 1.02 | 0.0 | i | 0.0% | 1.0 | 1.13
Cc1cccn2c(=O)c3cc(C(=O)NC4CCCC4)c(=N)n(C4CCCC4)c3nc12 | 1.02 | 6.0 | . | 2.0% | 0.0 | 2.35*
CCn1c(=NC(=O)c2ccc(S(=O)(=O)N3CCOCC3)cc2)sc2cccc(OC)c21 | 1.11 | 0.0 | . | 2.0% | 4.0 | 4.68*
COc1cccc(C2C(C(=O)c3cccs3)=C(O)C(=O)N2CCCn2ccnc2)c1OC (stereo not drawn) | 0.99 | 11.0 | i | 4.0% | 7.0 | 0.99
CCN(CC)S(=O)(=O)c1cccc(-c2nnc(SCC(=O)c3cc(C)n(C)c3C)o2)c1 | 1 | 0.0 | i | 4.0% | 12.0 | 1.05
c1nc(N2CCOCC2)c2sc3nc(N4CCOCC4)c4c(c3c2n1)CCCC4 | 1.03 | 6.0 | i | 7.0% | 13.0 | 1.23
CCOC(=O)c1ccc(N2C(=O)C(O)=C(C(C)=O)C2c2ccc(O)c(OC)c2)cc1 (stereo not drawn) | 1.14 | 5.0 | i | 4.0% | 7.0 | 1.07
CCCC(C(=O)NCC1CCCO1)N(Cc1ccco1)C(=O)CNS(=O)(=O)c1ccccc1 (stereo not drawn) | 0.99 | 0.0 | i | 9.0% | 17.0 | 0.9
Cc1cc(C)cc(OCc2ccc(C(=O)O)o2)c1 | 1.01 | 7.0 | i | 8.0% | 9.0 | 1.11
Nc1ccc2nc(-c3ccc(Cl)cc3)[nH]c2c1 | 1.16 | 6.0 | . | 12.0% | 18.0 | 2.12*
Clc1ccccc1-c1nn2c(Cn3cnc4ccccc43)nnc2s1 | 1 | 10.0 | i | 5.0% | 5.0 | 1.08
CCC(Sc1ccc2nnc(-c3ccc(F)cc3)n2n1)C(=O)O (stereo not drawn) | 1.01 | 10.0 | i | 12.0% | 12.0 | 2.05*
CN1CCN(c2nc(-c3cccs3)cc(C(F)(F)F)n2)CC1 | 1.07 | 7.0 | i | 2.0% | 0.0 | 1.22
CCN(CC)CCCNC(=O)c1nn(-c2ccccc2OC)c(=O)c2ccccc12 | 1.01 | 3.0 | i | 2.0% | 3.0 | 1.1
CC(=O)OC1c2ccccc2C(=O)N1Cc1ccccc1Cl (stereo not drawn) | 0.98 | 4.0 | i | 1.0% | 2.0 | 1.03
CNc1nnc(-c2ccncc2)s1 | 1.07 | 10.0 | . | 12.0% | 14.0 | 4.35*
COC(=O)c1ccc(C(=O)OC)c(NC(=O)CCC(=O)O)c1 | 1.05 | 8.0 | . | 4.0% | 0.0 | 2.14*
CCC(C)NC(=O)c1cnn2c(C)c3c(nc12)CCCC3 (stereo not drawn) | 1.01 | 0.0 | . | 11.0% | 21.0 | 4.9*
CCc1c(C)nc(SCC(=O)CC(=O)OC(C)C)c(C#N)c1C | 1 | 12.0 | i | 11.0% | 11.0 | 2.16*
COc1ccc(C2OC(=O)c3ccccc3S2)cc1 (stereo not drawn) | 1.02 | 2.0 | i | 1.0% | 0.0 | 1.11
OC1(CN2CCOCC2)C2CN3CCN(C2)CC1(c1ccccc1)C3 (stereo not drawn) | 0.98 | 9.0 | i | 12.0% | 28.0* | 1.1
O=C(Nc1ccccc1-c1nc2ccccc2o1)c1ccc2c(c1)OCCO2 | 1.02 | 10.0 | . | 4.0% | 8.0 | 3.26*
CCCOc1ccc2c3c(c(=O)oc2c1)CCCC3 | 1.1 | 11.0 | . | 6.0% | 1.0 | 3.75*
O=C(NCCCN1CCOCC1)c1c(O)c2ccccc2[nH]c1=O | 1.02 | 0.0 | i | 4.0% | 12.0 | 1.06
